# Data reported in PubChem BioAssay AID540276 (National Center for Advancing Translational Sciences (NCATS), 2011).
# Where “and” joins values, the source holds several entries; their conditions need not be identical. Equal values may be shown once. Hit rate of the full screen: of about 300,000 compounds, about 5,400 (1.8%) were called active. Roughly 28% stayed inconclusive and do not appear here. This is one part of a sample in which actives are shown more often than they occur. The call rests on the fitted dose curve; tested in HEK293 cells.
# Experiment: qHTS for inhibitors of binding or entry into cells for Marburg Virus
# Conditions: Marburg virus pseudotyped entry inhibition, cell reporter; series mostly up to 37.8 µM; activity change, negative = inhibition: at the top concentration
# On the % scale 0 is the no-effect control and ±100 the full control effect; potency means the concentration at half of the fitted maximal effect.
Compound,"activity change, negative = inhibition",Potency
CCCCn1c(N)c(N(Cc2ccccc2OC)C(=O)COc2cc(C)ccc2Cl)c(=O)[nH]c1=O,-20.6% (inactive),
Cc1ccc(S(=O)(=O)N2CCN=C2SCc2c(F)cccc2Cl)cc1,18.5% (inactive),
NC(CSC1(c2ccccc2)c2ccccc2-c2ccccc21)C(=O)O (stereo not given),12% (inactive),
COc1ccc(C(O)(C2CCCCC2)C(CN2CCCC2)c2ccccc2)cc1 (stereo not given),,8.91 µM (active)
COc1cccc(N(C(=O)CNC(=O)c2ccco2)C(C(=O)NC2CCCCC2)c2cccnc2)c1 (stereo not given),12% [at 46.1 µM] (inactive),
N#Cc1ccc(C(c2nnnn2CCc2ccccc2)N2CCCCCC2)cc1 (stereo not given),,20.6 µM (active)
Cn1nnnc1SCC(=O)Nc1sccc1C(N)=O,-3.85% (inactive),
Cc1ccc2nc(C)c3c(c2c1)N(c1ccccc1)CC3,,5.62 µM (active)
Cc1ccc2[nH]cc(CCNC(=O)c3ccc([N+](=O)[O-])cc3)c2c1,3.86% (inactive),
Cc1nc2ccccc2c(C(=O)O)c1-c1ccccn1,17.2% [at 46.1 µM] (inactive),
Cc1ccc(-c2nnc(-c3ccc(NC(=O)c4cccs4)cc3)o2)cc1,,11.6 µM (active)
O=c1[nH]c(NCCO)nnc1Cc1ccc(Cl)cc1,-1% (inactive),
CCOc1cc(N2CCOCC2)c(OCC)cc1NC(=O)COc1cccc(Cl)c1,-3.98% (inactive),
Cc1ccc(-c2csc(NC(=O)C3=COCCO3)n2)cc1C,-17.8% [at 46.1 µM] (inactive),
Cc1c(C)n2c(SCC(=O)NC3CCCC3)nnc2[nH]c1=O,22.3% [at 46.1 µM] (inactive),
CC(=NNC(=O)c1ccc2nc[nH]c2c1)c1ccc(Br)cc1,,inactive
CC(C)c1ccc2c(c1)c(SC(C)(C)C)c(CC(C)(C)C(=O)O)n2Cc1ccc(Cl)cc1,,11.2 µM (active) and 6.51 µM (active)
O=C(OC12CC3CC(CC(C3)C1)C2)c1ccc(NCc2cc(O)ccc2O)cc1,,4.47 µM (active)
O=C(Nc1cccc(Cl)c1Cl)c1ccccc1NC(=O)C1CC=CCC1C(=O)O (stereo not given),-14.1% [at 46.1 µM] (inactive),
O=C(OCCOCn1cc(Br)c(=O)[nH]c1=O)c1ccccc1,-4.74% [at 46.1 µM] (inactive),
Cc1ccc(NC(=O)CSC2=C(C#N)[C@H](c3ccc4c(c3)OCO4)CC(=O)N2)cc1C,-6.33% (inactive),
COc1ccc(N(CC(=O)N2CCOCC2)S(=O)(=O)c2ccccc2)cc1Cl,16.6% (inactive),

Compound,"activity change, negative = inhibition",Potency
CCCN(CC1CC1)C(=O)COC(=O)c1ccc(C)cc1O,-16.7% (inactive),
COc1ccc(C2(CNC(=O)C(c3ccccc3)c3ccccc3)CCOCC2)cc1OC,-26.8% (inactive),
COc1cccc(NC(=O)CN(C)S(=O)(=O)c2ccc(C)cc2)c1,0.928% [at 46.1 µM] (inactive),
C1CCC2=C(C1)CN1CCCC1=N2,2.94% [at 46.1 µM] (inactive),
Cc1nc(/N=C(\N)NC(=O)NC2CCCCC2)nc2ccccc12,,7.94 µM (active)
COc1ccc(OC)c(NC(=O)c2sc3nc(C)cc(C)c3c2N)c1,2.05% [at 46.1 µM] (inactive),
N#Cc1cccc(NC(=O)COC(=O)c2ccccc2C(=O)c2ccc(Cl)c([N+](=O)[O-])c2)c1,,23.1 µM (active)
Cc1ccccc1N1CC(C(=O)Nc2nnc(SCCC3OCCO3)s2)CC1=O (stereo not given),-24.4% (inactive),
CCOC(=O)CSC1=c2ccccc2=NC1c1cccs1 (stereo not given),4.05% (inactive),
Cc1ccc(S(=O)(=O)N2CCCC(C(=O)N3CCN(C)CC3)C2)cc1 (stereo not given),8.49% (inactive),
Cc1ccc2c(c1)N(C(=O)CCC(=O)NCc1ccccc1F)CC(C)O2 (stereo not given),-2.34% [at 46.1 µM] (inactive),
Nc1ccc2c(c1)C(=Cc1cccnc1)c1ccccc1-2,,inactive
CC(C)Cn1cnc2c1c(=O)n(CC(=O)NN)c(=O)n2Cc1ccccc1,-7.84% [at 46.1 µM] (inactive),
Cc1ccc(S(=O)(=O)NCC(=O)Nc2ccc3c(c2)OCCO3)cc1,4.18% (inactive),
CCCCCCCCn1c2c(c(=N)c3c1CCC3)CCCC2,,5.01 µM (active)
Cc1nn(Cc2ccccc2)c(C)c1NS(=O)(=O)c1ccccc1,-5.29% (inactive),
Fc1ccc2[nH]c3c(N4CCSCC4)ncnc3c2c1,,10 µM (active)
Cc1cc(-c2n[nH]c(=S)n2/N=C/C(Br)=C/c2ccccc2)n[nH]1,,10 µM (active)
NC(=S)NN=C1CCCC(C(F)(F)F)C1 (stereo not given),-2.75% (inactive),
CC(=O)Nc1ccc(C(=O)/C=C/c2ccc[nH]2)cc1,18% [at 46.1 µM] (inactive),
COc1cc2c(cc1OC)CN(C(C)C(=O)Nc1cccc(S(=O)(=O)N3CCOCC3)c1)CC2 (stereo not given),-9.06% (inactive),
O=C(NC(Cc1ccccc1)C(=O)N1CCCC(C(F)(F)F)C1)c1ccccc1 (stereo not given),-0.92% (inactive),

Compound,"activity change, negative = inhibition",Potency
COc1ccccc1CNC(=O)CSc1nc(=O)n(Cc2ccncc2)c2c1CCC2,0.122% (inactive),
CC(=O)c1c(OCC(=O)N(C)C2CCCCC2)ccc2c(C)cc(=O)oc12,-3.09% (inactive),
O=[N+]([O-])c1ccc(S(=O)(=O)Nc2cccc(-c3ccc(N4CCCC4)nn3)c2)cc1,19.4% (inactive),
CCOc1ccc(S(=O)(=O)N2CCN(C(=S)NCC3CCCO3)CC2)cc1 (stereo not given),22.4% [at 46.1 µM] (inactive),
CCOc1ccc(NC(=O)CN(C)C(=O)COc2cccc(CC)c2)cc1OCC,15% (inactive),
Cc1ccc(Nc2c3c(nc4ccccc24)CCC3)cc1,,11.2 µM (active)
Cc1ccc2cc(CN(c3ccc(C)c(C)c3)S(C)(=O)=O)c(=O)[nH]c2c1,,10 µM (active)
COc1ccc(C(=O)Nc2ccccc2C(=O)N2CCN(c3ccccc3)CC2)cc1,3.79% (inactive),
Cc1c(NC(=O)Nc2cccc([N+](=O)[O-])c2)c(=O)n(-c2ccccc2)n1C,12.1% [at 46.1 µM] (inactive),
CCOc1ccc(-n2c(O)c(/C=N/Nc3nnc(C)c(=O)[nH]3)c3ccccc3c2=O)cc1,-12.6% [at 46.1 µM] (inactive),
CCn1nnc2cc(C(=O)Nc3ccc(C(=O)OC(C)C)cc3)ccc21,-7.15% (inactive),
O=C(Nc1ccc(Cl)c(Cl)c1)c1ccccc1NC(=O)C1CC=CCC1C(=O)O (stereo not given),18.7% [at 46.1 µM] (inactive),
O=C(CSC(=S)N1CCOCC1)c1cc(Br)cc(Br)c1O,11.4% [at 46.1 µM] (inactive),
Cc1ccc(C)c(NC(=O)C2Cc3ccccc3CN2C(=O)OCc2ccccc2)c1 (stereo not given),,2.51 µM (active)
COc1ccc(N(CC(=O)NCc2ccc(F)cc2)C(=O)CCC(=O)Nc2nccs2)cc1,-4.66% [at 46.1 µM] (inactive),
COc1cccc(CNCCc2c[nH]c3ccccc23)c1OCc1ccccc1F,,7.3 µM (active)
COc1cccc(CNC(=O)CCC2CCCN(C(=O)c3ccc(F)c(Cl)c3)C2)c1 (stereo not given),2.45% (inactive),
CCc1ccccc1NC(=S)N(CCN1CCCCCC1)Cc1ccco1,3.1% [at 46.1 µM] (inactive),
CCOc1ccc(CN2CCNC(=O)C2CC(=O)NCCCC2CCCC2)cc1 (stereo not given),10.3% (inactive),
COc1ccc2nc(Nc3nc4cc5c(cc4s3)OCCO5)sc2c1,6.42% (inactive),
CCOc1ccc(CC(=O)NCCS(=O)(=O)N2CCN(c3ccccc3)CC2)cc1,12.2% (inactive),
